Results filed as inconclusive are left out. A number with no mark means an inactive call. Active and inactive are the calls of the source. The call rests on the fitted dose curve; in most records, active means well fitted inhibition curve with a large enough effect; inconclusive means small, poorly fitted or top-dose-only effect; inactive means flat fitted curve, though single readings scatter.
Test: CHOP2 Reporter Counterscreen Assay for Inhibitors of Ubiquitin-specific Protease USP2a;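 further: activated enterokinase alone at 50 pM in a cell-free format rather than USP2a or CHOP2; nearly all actives have a fitted effect of over 55% in size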
Conditions: purified enterokinase, fluorogenic substrate, 485/531 nm; series mostly up to 38.3 µM; activity change, negative = inhibition: at the top concentration
Summary of the method: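 Cell-free counterscreen with pre-activated enterokinase alone (50 pM final) in 20mM Tris-HCl pH 8.0, 2mM CaCl2, 2mM beta-mercaptoethanol, 0.05% CHAPS; compound preincubation 30 min RT, reporter substrate 25nM final, fluorescence read after 10 min (Ex 485/Em 531).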
On the % scale 0 is the no-effect control and ±100 the full control effect; potency means the concentration at half of the fitted maximal effect.

| Structure (SMILES) | activity change, negative = inhibition [%] | Potency |
| --- | --- | --- |
| CC(C)c1ccc(C2=C(O)c3ccccc3C(=O)C2=O)cc1 | 0.933 |  |
| Cc1ccccc1OCCn1nc(C(=O)O)c2ccccc2c1=O | -4.22 |  |
| O=C(Nn1c(SCc2ccc([N+](=O)[O-])cc2)nc2ccccc2c1=O)c1ccc(F)cc1 | -0.219 |  |
| CC(/C=N/NC(=O)c1cc(-c2cccs2)[nH]n1)=C\c1ccccc1 | -6.36 |  |
| CC(=O)Nc1ccc(Nc2cc(C)nc(Nc3ccc(NC(C)=O)cc3)n2)cc1 | -3.67 |  |
| c1ccc(-c2nc3nc4ccccc4nc3n2Cc2ccco2)cc1 | 3.7 |  |
| Cc1cccc(NC(=S)NCc2ccc3c(c2)cc(C)n3C)c1C | 2.98 |  |
| Cc1cc(C)n2nc(S(=O)(=O)NCCc3ccccc3)nc2n1 | -2.84 |  |
| CCCOc1ccc(N2C(=O)CC(NCCc3ccc(S(N)(=O)=O)cc3)C2=O)cc1 (stereo not given) | 0.525 |  |
| O=C(COC(=O)c1cc(-c2ccc(Cl)s2)nc2ccccc12)NCc1ccco1 |  | 10 µM (active) |
| CCC/C(O)=C1\C(=O)CC(C)(C)CC1=Nc1ccc(OC)cc1OC | 1.13 |  |
| Cc1ccc(C(=O)N/C(=C/c2ccco2)C(=O)Nc2cccc(C(=O)O)c2)cc1 |  | 10 µM (active) |
| COc1cccc(N2C(=O)C3CCCN3C2c2ccc(N(C)C)cc2)c1 (stereo not given) | 1.86 |  |
| O=C(Nc1nnc(-c2ccco2)s1)C1CCCCC1 | -0.811 |  |
| Cc1ccc(S(=O)(=O)N2[C@@H](c3ccccc3F)C(C(=O)O)=CC[C@H]2c2ccc(Cl)c(Cl)c2)cc1 | 0.747 |  |
| O=C(Nc1ccc(N2CCCC2)cc1)c1cccc(-c2cc3ccccc3oc2=O)c1 | -5.21 |  |
| O=C(COC(=O)c1cccc(S(=O)(=O)N2CCc3ccccc32)c1)NC1CCS(=O)(=O)C1 (stereo not given) | 7 |  |
| C=CC[C@H](CC(=O)N[C@H](CO)Cc1ccccc1)C(=O)N[C@H](COC(=O)[C@@H](CC=C)CC(=O)OC(C)(C)C)Cc1c[nH]c2ccccc12 | -3.18 |  |
| CCC(C)(C)n1nnnc1C(c1ccc(C)cc1)N1CCCC1 (stereo not given) | 0.491 |  |
| O=C(Cc1cc(=O)[nH]c(=O)[nH]1)NCC1CCCO1 (stereo not given) | 0.989 |  |

| Structure (SMILES) | activity change, negative = inhibition [%] | Potency |
| --- | --- | --- |
| COc1ccc(C(=O)CSc2nnc(-c3ccco3)c(-c3ccco3)n2)cc1 |  | 6.31 µM (active) |
| O=C(Nc1ccccc1)Nc1snnc1C(=O)Nc1cccc(O)c1 | -8.36 |  |
| O=C(/C=N/O)NCc1cccnc1 | 0.652 |  |
| O=C(N/N=C/c1ccc(F)cc1)c1cc(-c2ccco2)nc2ccccc12 |  | 2.24 µM (active) |
| CCOc1ccccc1C(=O)NC1CC2CCCC(C1)N2C1CC1 (stereo not given) | 0.436 |  |
| O=C(CN1CCC(O)CC1)N1c2ccccc2C=Cc2ccccc21 | 4.57 |  |
| CC(=O)N1CCCc2cc(S(=O)(=O)CCC(=O)N3CCN(c4cccc(C)c4)C(C)C3)ccc21 (stereo not given) | -0.373 |  |
| Cc1noc(NS(=O)(=O)c2ccc(N3CC(O)=C(c4ccccc4)C3=N)cc2)c1C | 0.63 |  |
| Cc1ccc(NC(=O)CCC(=O)OC(C)C(=O)c2ccccc2)cc1 (stereo not given) | -2.47 |  |
| O=C(Nc1cccc(C(F)(F)F)c1)/C(=C\c1ccco1)NC(=O)c1cccs1 | 7.95 |  |
| O=C(O)c1cccc(S(=O)(=O)NNc2ccccc2C(F)(F)F)c1 | -1.31 |  |
| O=S(=O)(Nc1cccc(-c2cn3c(n2)SCC3)c1)c1ccc(F)cc1F | 0.249 |  |
| Cc1c2c(=O)n(-c3nc4ccccc4s3)nc-2cc(O)n1Cc1ccccc1 |  | 11.2 µM (active) |
| O=C(Nc1nnc(-c2cccs2)o1)c1cccc(Oc2ccccc2)c1 | -2.38 |  |
| CCOc1ccc(S(=O)(=O)N(CC(=O)O)c2ccccc2)cc1 | 2.04 |  |
| C=CCn1c(N)c(C(=O)NCc2cccnc2)sc1=S | 12.9 |  |
| COc1cccc(/C=N/n2c(SC)nnc2-c2ccccc2)c1O | 3.06 |  |
| COc1cc(/C=N/NC(=O)c2cc(-c3ccccc3)nc3ccccc23)ccc1O | -2.73 |  |
| COc1ccc(-n2c(SCC(=O)N3CCN(c4ccccc4)CC3)nc3c(c2=O)SCC3)cc1 | -4.64 |  |
| Nc1cc(=O)[nH]c(SCc2cccc(Cl)c2)n1 | 6.13 |  |

From PubChem BioAssay AID493169 (National Center for Advancing Translational Sciences (NCATS), 2011)
